Here are results for 6 compounds from PubChem BioAssay (NCI).

Among the test systems are DU-145 prostate; K-562 leukemia; MALME-3M melanoma; MDA-MB-231 breast; RXF 393 renal; SF-268 CNS; SF-295 CNS; SF-539 CNS; UACC-257 melanoma; M14 melanoma; HCT-15 colon; HT29 colon; SNB-75 CNS; SNB-19 CNS; PC-3 prostate; SK-MEL-5 melanoma; UACC-62 melanoma; LOX IMVI melanoma; SK-MEL-28 melanoma.
Holding throughout (assay): NCI-60 one-dose screen, 48 h (100 = growth as untreated, 0 = no growth, -100 = all killed)
Details in all cases: 10 µM unless noted

This is part of a sample that, as a whole, favours compounds with a hit. Of some 83,000 tested, about 20% had one in any assay.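 Interpretation: 100, growth as untreated; towards 0, rising growth inhibition; 0, no net growth; 0 to -100, cell death. Compounds scoring below 10 were considered active.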 A number with no mark means an inactive call. Active and inactive are the calls of the source.

On to `O=C1/C(=C/c2ccc(Oc3ccccc3)cc2)N=C(c2ccccc2)N1CCc1cccs1`, for which the growth was 98% in the assay on DU-145 prostate; 84% in the assay with K-562 leukemia; 86.1% with MALME-3M melanoma; 79.8% in the assay with MDA-MB-231 breast; 92.1% in the assay with RXF 393 renal; 80.8% with SF-268 CNS. The growth with SF-295 CNS was 82.9%; in the assay on SF-539 CNS, 104%; with UACC-257 melanoma, 99.1%; in the assay with M14 melanoma, 58.7%; with HCT-15 colon, 92.4%; in the assay with HT29 colon, 35%. Moreover, the growth with SNB-75 CNS was 63.2%; in the assay on SNB-19 CNS it was 89%; in the assay on PC-3 prostate it was 62.1%; in the assay on SK-MEL-5 melanoma, 95.2%; in the assay with UACC-62 melanoma, 72%; in the assay on LOX IMVI melanoma it was 62.1%. Also, the growth with SK-MEL-28 melanoma was 94%.

For `COc1ccc(/C=N\N2CCOCC2)cc1OC1CCCC1`, the growth is 102% in the assay on DU-145 prostate; 108% with K-562 leukemia; 127% with MALME-3M melanoma; 110% in the assay on MDA-MB-231 breast; 113% in the assay on RXF 393 renal; 94.8% with SF-268 CNS. For the same compound, the growth in the assay on SF-295 CNS was 98.1%; in the assay with SF-539 CNS, 94.9%; in the assay on UACC-257 melanoma it was 102%; with M14 melanoma, 92.7%; with HCT-15 colon, 104%; in the assay on HT29 colon it was 106%. For the same compound, the growth is 86.8% in the assay with SNB-75 CNS; 95.8% in the assay with SNB-19 CNS; 101% with PC-3 prostate; 92.7% in the assay on UACC-62 melanoma; 101% in the assay with LOX IMVI melanoma; 116% in the assay on SK-MEL-28 melanoma.

`CSc1ccc(OC(C)=O)cc1C`: the growth in the assay with DU-145 prostate is 94%; in the assay on K-562 leukemia it was 114%; in the assay with MALME-3M melanoma, 95.5%; in the assay on MDA-MB-231 breast, 113%; with RXF 393 renal it was 98.5%; in the assay on SF-268 CNS, 94.3%. Also, the growth in the assay with SF-295 CNS is 97.7%; with SF-539 CNS it was 98.5%; with UACC-257 melanoma, 97.6%; in the assay on M14 melanoma, 101%; in the assay on HCT-15 colon it was 95%; in the assay on HT29 colon it was 104%. The growth was 94.3% with SNB-75 CNS; 109% in the assay on SNB-19 CNS; 96.6% with PC-3 prostate; 98.8% in the assay on SK-MEL-5 melanoma; 98.1% in the assay on UACC-62 melanoma; 95.5% with LOX IMVI melanoma. Also, in the assay on SK-MEL-28 melanoma, the growth is 110%.

Regarding `CC(=O)OC[C@]1(C)C=C2C(=O)[C@](C)(O)C3(CC3)C(C)=C2[C@H]1OC(C)=O`, the growth in the assay with DU-145 prostate is 16.7%; with K-562 leukemia, 93.1%; with MALME-3M melanoma, 111%; in the assay on MDA-MB-231 breast it was 93.2%; in the assay on RXF 393 renal, 3.69% (active); in the assay with SF-268 CNS, 69.4%. In addition, the growth in the assay on SF-295 CNS was 83%; with SF-539 CNS, 95.2%; with UACC-257 melanoma, 106%; with M14 melanoma, 88.2%; with HCT-15 colon it was 72.9%; in the assay with HT29 colon, 69.9%. For the same compound, the growth in the assay on SNB-75 CNS is 56.5%; with SNB-19 CNS, 83%; in the assay with PC-3 prostate it was 88.1%; with SK-MEL-5 melanoma, 87.8%; with UACC-62 melanoma, 103%; in the assay on LOX IMVI melanoma, 78.3%. In the assay on SK-MEL-28 melanoma, the growth is 109%.

Take `Cn1c(=O)c(S(=O)(=O)c2ccccc2)cc2ccc3c(cnn3-c3ccc(Cl)cc3)c21`: the growth is 82.9% in the assay on DU-145 prostate; 91.6% with K-562 leukemia; 85.1% in the assay on MALME-3M melanoma; 75.7% with MDA-MB-231 breast; 55.8% in the assay on RXF 393 renal; 80.6% in the assay with SF-268 CNS. The growth in the assay with SF-295 CNS is 90.2%; in the assay on SF-539 CNS, 45%; in the assay with UACC-257 melanoma it was 83.4%; in the assay with M14 melanoma it was 83.7%; in the assay with HCT-15 colon, 73%; in the assay on HT29 colon, 79.2%. The growth in the assay on SNB-75 CNS was 38.9%; in the assay on SNB-19 CNS it was 90.1%; in the assay with PC-3 prostate, 79.9%; in the assay with SK-MEL-5 melanoma, 84.6%; in the assay on UACC-62 melanoma, 89.1%; in the assay on LOX IMVI melanoma, 78.9%. Besides, the growth in the assay on SK-MEL-28 melanoma was 84.6%.

`c1ccc(-c2n(Cc3ccc4ccccc4n3)c3ccccc3[n+]2Cc2ccc3ccccc3n2)cc1`: the growth in the assay with DU-145 prostate is 17.5%; in the assay on K-562 leukemia, 2.99% (active); in the assay with MALME-3M melanoma, -24.6% (active); with MDA-MB-231 breast, -13.1% (active); with RXF 393 renal, -4.06% (active); with SF-268 CNS it was 5.9% (active). For the same compound, the growth in the assay with SF-295 CNS was -9.19% (active); with SF-539 CNS it was 7.88% (active); in the assay on UACC-257 melanoma, -2.75% (active); in the assay with M14 melanoma, -14.9% (active); in the assay on HCT-15 colon, 47.9%; with HT29 colon, 0.506% (active). The growth with SNB-75 CNS was -21.5% (active); in the assay on SNB-19 CNS, 10.6%; with PC-3 prostate, 5.27% (active); in the assay with SK-MEL-5 melanoma, -95.9% (active); with UACC-62 melanoma, -45% (active); in the assay with SK-MEL-28 melanoma it was -4.75% (active).
